Hsp90 Hop PPI = qHTS Assay for Disrupters of an Hsp90 Co-Chaperone Interaction | Hsp90 C-terminal peptide / TPR2A (Hop) interaction, human | Potency, µM (titrated, usually from 57 µM), for the others: at the highest dose activity change, negative = inhibition | AlphaScreen TPR2A-His6 binding biotin-Hsp90 C-terminal peptide | 71,000 compounds, 0.44% hits; active = well fitted curve in either direction with a large enough effect; inconclusive = small, poorly fitted or top-dose-only effect, or another doubt; note: potency is the fitted concentration of half-maximal effect; % is set by controls: 0 for no effect and ±100 for the full control effect
Tau fil binding = qHTS Assay for Tau Filament Binding; Microtubule-associated protein tau (Homo sapiens), P10636; recombinant tau filaments, thioflavin S fluorescence, 15 h; filaments grown with octadecylsulfate alongside compound; Potency, µM (titrated, usually from 57.1 µM), for the others: at the top dose activity change, negative = inhibition; 71,000 compounds, 2% hits;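 note: potency is the fitted concentration of half-maximal effect; % is set by controls: 0 for no effect and ±100 for the full control effect; actives lower thioflavin S fluorescence by blocking filaments or displacing dye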
Target sequence (P10636 whole entry, looked up): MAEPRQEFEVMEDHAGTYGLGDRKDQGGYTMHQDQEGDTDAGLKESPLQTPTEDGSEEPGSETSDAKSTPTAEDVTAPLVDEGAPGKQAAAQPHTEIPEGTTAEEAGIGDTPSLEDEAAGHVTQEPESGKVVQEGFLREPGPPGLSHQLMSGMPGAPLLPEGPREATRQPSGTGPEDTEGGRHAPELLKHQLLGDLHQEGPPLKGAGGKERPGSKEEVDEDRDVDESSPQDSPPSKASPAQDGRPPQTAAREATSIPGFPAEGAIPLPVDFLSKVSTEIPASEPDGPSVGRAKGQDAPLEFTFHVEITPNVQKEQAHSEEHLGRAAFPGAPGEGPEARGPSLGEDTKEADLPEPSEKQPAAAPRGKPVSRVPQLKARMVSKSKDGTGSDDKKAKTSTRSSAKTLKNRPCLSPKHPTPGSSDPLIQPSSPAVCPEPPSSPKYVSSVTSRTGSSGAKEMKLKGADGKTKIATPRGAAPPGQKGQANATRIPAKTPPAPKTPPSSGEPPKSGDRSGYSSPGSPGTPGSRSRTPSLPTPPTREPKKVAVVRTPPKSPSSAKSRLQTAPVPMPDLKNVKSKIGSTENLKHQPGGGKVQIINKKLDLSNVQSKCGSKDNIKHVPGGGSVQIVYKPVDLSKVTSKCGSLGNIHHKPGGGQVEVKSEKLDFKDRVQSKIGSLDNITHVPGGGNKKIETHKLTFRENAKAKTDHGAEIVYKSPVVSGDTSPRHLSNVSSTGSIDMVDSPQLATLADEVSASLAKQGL
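Tau 2 uM in ThS buffer dispensed; compound added; 60 uM ODS added (finals 1 uM tau, 30 uM ODS); 15 h 37 C; fluor ex450/em510.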
ERK AVP inh = qHTS Assay for Inhibitors of the ERK Signaling Pathway using a Homogeneous Screening Assay; HEK293-V1b, vasopressin-stimulated pERK AlphaScreen; Potency, µM (highest dose often 57.5 µM), for inactives: at the top dose activity, negative = inhibition, usual class: inhibitors; 72,000 compounds, 0.99% hits; note: potency is the fitted concentration of half-maximal effect; % is set by controls: 0 for no effect and ±100 for the full control effect; nearly all actives have a fitted effect of over 55% in size
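HEK293 cells stably expressing V1b receptor, seeded overnight in 1% FBS, were treated with compounds for 30 min at 37C, then stimulated 5 min with 25 nM vasopressin; phospho-ERK read by AlphaScreen SureFire after lysis.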
Epigenetic mod = qHTS Assay for Epigenetic Modulators. mouse C127i GFP locus derepression, cytometry, 30 h. Potency, µM (series often up to 46.1 µM), inactives show at the highest dose GFP derepression (activation). 68,000 compounds, 0.09% hits. AID 597, 2007; note: % of control where 0% means no effect
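Locus derepression in mouse mammary C127i cells whose integrated CMV-GFP reporter is normally silent; GFP expression after 30 h compound treatment was quantified by counting fluorescent cells.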
HBB splice mod = qHTS Assay for Modulators of Hemoglobin Beta Chain Splicing; HBB splicing reporter cell assay, activation; EGFP reporter with mutant IVS2-654 intron; response scale: normalised to 500 nM splice-correcting PNA; Potency, µM (doses to about 46.1 µM), without a hit: top-dose activation, most hits filed as activators; 65,000 compounds, 0.06% hits; AID 925, 2007; note: potency is the fitted concentration of half-maximal effect; 0% is about no effect
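HeLa cells stably expressing EGFP interrupted by mutant beta-globin intron 2 (IVS2-654), 500/well in 2% FCS. Treated with compound for 2 days at 37C. Splicing correction scored as total well GFP intensity (488 nm excitation, 500-520 nm emission); 500 nM antisense PNA served as control.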
Ub-GFP proteasome = Ubiquitin-GFP Assay; 67,000 tested, under 10 active; Ubiquitin-GFP reporter cells, proteasome inhibition, GFP fluorescence; response scale: untreated = 0%, 10 µM MG-132 = 100%; Potency, µM (top dose mostly 45.9 µM), without a hit: at the top dose activation (GFP accumulation), most hits filed as activators; AID 526, 2006; active = well fitted activation curve with a large enough effect, not every such curve was filed as active; inconclusive = small, poorly fitted or top-dose-only effect, or another doubt; inactive = no such curve, though single readings can be large or run the other way; note: potency is the fitted concentration of half-maximal effect
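U2OS cells expressing ubiquitin(G76V)-GFP, seeded overnight in 0.5% FBS medium, then treated 4 hr at 37 C across 46 uM to 2.9 nM. GFP-positive cells counted by laser cytometry (488 ex/515 em); %activity scaled between basal and 10 uM MG-132.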
* hit, by the source's call; ? = inconclusive; / = no result given; [ ] = another dose, or the depositor's remark. Only some compounds are listed: those with a hit (about 3% of all), similar ones and a draw of the others. Unless noted, calls come from the whole dose curve; as a rule, active = well fitted curve in the direction sought with a large enough effect; inconclusive = small, poorly fitted or top-dose-only effect, or another doubt; inactive = no such curve, though single readings can be large; an effect the other way counts as inactive or inconclusive.

SMILES	Hsp90 Hop PPI	Tau fil binding	ERK AVP inh	Epigenetic mod	HBB splice mod	Ub-GFP proteasome
Cc1noc(COc2ccc(OCc3nc(C)no3)cc2)n1	0%	0.79µM*	-14%	-3%	1%	-7%
CC(C)C1=C[C@@]23CC[C@@H]4[C@](C)(CCC[C@@]4(C)C(=O)O)[C@@H]2C[C@@H]1[C@@H](C(=O)O)[C@@H]3C(=O)O	0%[11 µM]	5%[11.4 µM]	13%[11.5 µM]	-1%[9.22 µM]	5%[9.22 µM]	-6%[9.17 µM]
N[C@H](Cc1cccc(-c2ccccc2CP(=O)(O)O)c1)C(=O)O	-6%	8%	?	1%	2%	-4%
COc1ccccc1OC1=NS(=O)(=O)c2ccccc21	2%	-9%	6%	1%	/	-2%
CCN(CC)c1cccc(OC2=NS(=O)(=O)c3ccccc32)c1	-7%	1%	0%	3.2µM*	7%	-16%
N#Cc1nc(Cc2ccccc2)oc1N1CCN(c2ccccc2)CC1	?	5%	25µM*	2%	7%[0.369 µM]	3%
COC(=O)c1ccc(C23CC2(C(NP(=O)(c2ccccc2)c2ccccc2)c2ccccc2)C3)cc1 (stereo unspecified)	30%	-12%	4%	/	1%	/
Cc1c(Cl)cccc1NC(=O)c1cc(-c2ccc(O)cc2)on1	-5%	186%	-3%	-3%	-1%	-5%
COc1ccc(-c2cc(C(=O)N3CCN(c4ccccn4)CC3)c3ccccc3n2)cc1	-9%	30%	10µM*	0%	1%	-7%
CCc1c2c(nc3cccc(OC)c13)OC(CC)C2 (stereo unspecified)	-5%	-5%	-7%	/	-1%	/
CCCCSc1nnc(-c2cc(Br)ccc2N)c(=O)[nH]1	1%	20µM*	?	2%	0%	-1%
Nc1nc(SCC(=O)O)[nH]c(=O)c1N	-3%[11 µM]	4%[11.4 µM]	17%[11.5 µM]	4%[9.22 µM]	1%[9.22 µM]	8%[9.17 µM]
CN(CCC(=O)O)S(=O)(=O)c1ccccc1	2%[11 µM]	8%[11.4 µM]	1%[11.5 µM]	-2%[9.22 µM]	3%[9.22 µM]	10%[9.17 µM]
Cc1cc(C)c(C#N)c(SCC(=O)c2cccs2)n1	21%	2.5µM*	22%	5%	12%	14%
O=C1c2ccc(Oc3ccc4c(c3)C(=O)N(CCCCO)C4=O)cc2C(=O)N1CCCCO	-4%	0%	20µM*	0%	0%[57.5 µM]	-5%
O=C(NCc1ccc2c(c1)OCO2)c1ccc(-c2ccc(Cl)cc2)o1	-2%	78%	32µM*	-3%	-1%	-7%
COc1ccc(CCNC(=O)c2ccc3nc(-c4ccco4)c(-c4ccco4)nc3c2)cc1OC	-15%	3.2µM*	20µM*	-2%	0%	3%
O=C(O)c1cn[nH]c1-n1cnnn1	25µM*	1%	11%	-2%	1%	-2%
OC[C@@H]1O[C@@H](n2cnc3c(NCCc4ccccc4)ncnc32)[C@@H](O)[C@H]1O	-8%	-4%	/	-1%	-2%	2%
N#Cc1c(NC(=O)CSc2ncnc3c2cnn3-c2ccccc2Cl)sc2c1CCCC2	0%	-9%	0%	1%	/	-3%
c1ccc(Nc2nc(-c3ccc4c(c3)OCO4)nc3ccccc23)cc1	26%	25µM*	16µM*	-3%[9.22 µM]	-2%	-3%
CC1(C)N=C(N)N=C(N)N1c1cccc(OCc2cccc(N)c2)c1	1%[11 µM]	-4%[11.4 µM]	-12%[11.5 µM]	-1%[9.22 µM]	-1%[9.22 µM]	-4%[9.17 µM]
